# Experimental data taken from PubChem BioAssay AID1851 (National Center for Advancing Translational Sciences (NCATS), 2009).
# Where “and” joins values, the source holds several entries; their conditions need not be identical. Equal values may be shown once. Hit rate of the full screen: of about 16,000 compounds, about 4,000 (25%) were called active. Inconclusive results (about 26%) are left out. Calls come from the whole dose curve; as a rule, active = well fitted curve in the direction sought with a large enough effect; inconclusive = small, poorly fitted or top-dose-only effect, or effect the other way; inactive = no such curve, though single readings can be large or run the other way. Only a sample is shown. Where a structure was tested more than once in an assay, its records may differ in their call.
# Molecular target: Cytochrome P450 2C9 (Homo sapiens) (UniProt P11712)
# Sequence (P11712 whole entry, looked up): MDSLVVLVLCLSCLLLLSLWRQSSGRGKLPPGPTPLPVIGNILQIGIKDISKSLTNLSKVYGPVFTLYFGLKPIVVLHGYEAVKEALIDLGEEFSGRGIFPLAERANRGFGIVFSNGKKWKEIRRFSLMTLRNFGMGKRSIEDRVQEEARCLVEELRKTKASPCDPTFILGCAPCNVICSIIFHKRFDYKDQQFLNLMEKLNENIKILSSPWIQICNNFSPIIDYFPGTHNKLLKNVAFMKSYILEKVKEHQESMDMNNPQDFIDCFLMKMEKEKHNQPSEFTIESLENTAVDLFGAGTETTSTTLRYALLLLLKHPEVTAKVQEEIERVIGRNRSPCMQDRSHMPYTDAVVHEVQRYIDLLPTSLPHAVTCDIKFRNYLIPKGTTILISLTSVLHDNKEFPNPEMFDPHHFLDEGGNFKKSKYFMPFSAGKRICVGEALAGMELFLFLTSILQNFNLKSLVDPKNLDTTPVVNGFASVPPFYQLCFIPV
# Test: Cytochrome panel assay with activity outcomes
# Settings: recombinant CYP, pro-luciferin dealkylation, luminescence, p450-cyp2c9; series mostly up to 57.1 µM
# Experimental: The P450 gene superfamily is involved in the metabolism and clearance of xenobiotics. This assay used various human CYP P450 isozymes to measure the dealkylation of various pro-luciferin substrates to luciferin. The luciferin is then measured by luminescence after the addition of a luciferase detection reagent. Pro-luciferin substrate concentration in the assay was equal to its KM for its CYP P450 isozyme. Inhibitors and some substrates limit the production of luciferin, and decrease measured luminescence.
# NCGC Assay Protocol Summary:
# 1, Reagent, 2 uL, Isozyme and Pro-Luciferin
# 2, Library compounds, 23 nl, 40 uM to 0.24 nM dilution series
# 3, Controls, 23 nl, Isozyme specific inhibitor
# 4, Reagent, 2 uL, NADPH regeneration solution
# 5, Incubation time, 60 min, Isozyme specific temperature
# 6, Reagent, 4ul, Detection reagent
# 7, Incubation time, 20 min, Isozyme specific temperature
# 8, Detection, 1 sec, ViewLux luminescent read
# The luciferase-based P450-GloTM Screening Systems were obtained from Promega (Madison, WI) for CYP 1A2 (V9770), CYP 2C9 (V9790), CYP2 C19 (V9880), CYP 2D6 (V9890), and CYP 3A4 Luciferin-PPXE (V9910) and were adapted for 1,536-well microplates and an automated protocol. The control compounds furafylline for 1A2 (F124), sulfaphenazole for CYP 2C9 (S0758), ketoconazole for CYP 2C19 (K1003), quinidine for 2D6 (Q3625), and ketoconazole for 3A4 (K1003) were purchased from Sigma Aldrich (St. Louis, MO). Recombinant P450 enzymes were obtained from baculovirus constructs expressed in insect cells (BD/Gentest).
# Medium-binding white solid Kalypsys plates used. Mixtures kept on ice. 1A2: 10 nM 1A2, 100 uM Luc-ME, 100 mM KPO4; 2C9: 10 nM 2C9, 100 uM Luc-H, 25 mM KPO4; 2C19: 5 nM 2C19, 10 uM Luc-H EGE, 50 mM KPO4; 2D6: 5 nM 2D6, 30 uM Luc-ME EGE, 100 mM KPO4; 3A4: 10 nM, 25 uM Luc-PPXE. All amounts are reflected in their final concentration, working concentration is 2x.
# NADPH regeneration solution: 1.3 mM NADP+, 3.3 mM glucose-6-phosphate, 3.3 mM MgCl2, 0.4 U/mL glucose-6-phosphate dehydrogenase for all isozymes, 200 mM KPO4 for 3A4. Mixture prepared at RT but kept on ice during automated run.
# RT incubation in auxilliary plate hotel for 1A2, 2D6, and 3A4; 37C for 2C9 and 2C19.
# Keywords: P450, CYP1A2, CYP2C19, CYP2C9, CYP2D6, CYP3A4, Luciferase, MLSMR, MLSCN, NIH Roadmap, qHTS, NCGC
# % is set by controls: 0 for no effect and ±100 for the full control effect.
Structure (SMILES),AC50,"activity, negative = inhibition"
COc1cc(CNCCc2ccccc2)ccc1OCC(=O)NC(C)(C)C,inactive,
COc1ccc(CNc2ncncc2-c2ccc(C(=O)N(C)C)cc2)c(OC)c1,,-28.8% [at 2.29 µM] (inactive)
Clc1ccccc1C(Nc1ncccn1)Nc1ncccn1,,4.43% [at 11.4 µM] (inactive)
COc1cccc(C(C(=O)Nc2ccc(F)cc2)N(C(=O)Cn2nnc3ccccc32)C2CC2)c1 (centres undefined),12.6 µM (active),
COCC(=O)N1CCC2(CCCN(Cc3ccccc3OC)C2)CC1,inactive,
O=C(NCc1ccccc1)C(c1cccs1)N(Cc1cccs1)C(=O)c1cnccn1 (centres undefined),15.8 µM (active),
COc1ccc2[nH]cc(CCNc3ncncc3-c3cccnc3)c2c1,,0.571% [at 2.29 µM] (inactive)
Cc1ccc(C(=O)NNC(=O)C2CCCN(c3ncccn3)C2)cc1 (centres undefined),inactive,
CCn1nc(C(=O)Nc2ccccc2C)c(Cl)c1Cl,inactive,
CO/N=C(\C(=O)N[C@@H]1C(=O)N2C(C(=O)[O-])=C(C[N+]3(C)CCCC3)CS[C@@H]12)c1csc(N)n1,,-12.8% [at 25.6 µM] (inactive)
COC(=O)[C@@]1(Cc2ccc(F)cc2)[C@H]2c3cc(C(=O)N4CCCC4)n(Cc4ccc(C)c(F)c4F)c3C[C@H]2CN1C(=O)c1ccccc1,10 µM (active),
COc1cc(=O)n(C)c2c(OC[C@@H](O)C(C)(C)O)cccc12,inactive,
COc1cc2c(cc1OC)C(CCN)=NCC2,,-3.31% [at 11.4 µM] (inactive)
N=c1nc(N2CCCCC2)cc(N)n1O,inactive,
COc1ccc(C(=O)NCC(=O)OCc2cccc(Br)c2)cc1,inactive,
c1ccc2c(NC3CCNCC3)nc(-c3ccoc3)nc2c1,,-0.161% [at 2.29 µM] (inactive)
CCN(CC)c1ccc(NC(=O)CN2CCN(c3ccccc3F)CC2)cc1,11.2 µM (active),
Cc1[nH]c2c(C)cccc2c1CCNC(=O)c1ccc2c(c1[N+](=O)[O-])C(=O)c1ccccc1C2=O,1.12 µM (active),
CCCc1nc2sc3ccccc3c(=O)c2c(=O)n1CCOC,inactive,
COc1cccc([C@@H]2Oc3ccc(Br)cc3C(=O)[C@H]2O)c1,2.51 µM (active),
O=C(CSC1CC(=O)N(CC(c2ccccc2)c2ccccc2)C1=O)Nc1ccc(Cl)cc1 (centres undefined),3.98 µM (active),
O=C(Nc1ccc(F)cc1)c1cc(S(=O)(=O)N2CCCCC2)cs1,12.6 µM (active),
COc1ccccc1NC(=O)N1CCCC1C(=O)NCc1ccc2c(c1)OCO2 (centres undefined),inactive,
C[C@@H](C(=O)Cc1ccc2ccccc2c1)[C@@H]1C[C@@]1(C)[C@@H](NP(=O)(c1ccccc1)c1ccccc1)c1ccccc1,3.16 µM (active),

Structure (SMILES),AC50,"activity, negative = inhibition"
COc1cc(/C=C2/C(=N)N3C=CSC3=NC2=O)ccc1OCCCOc1ccccc1C,0.708 µM (active),
O=C(c1cnccn1)N1CCC2(CCCN(c3ccccn3)C2)CC1,inactive,
O=S(=O)(O)C1CCNCC1,inactive,
CCC(C)NC(=O)c1cnn2c(C)c3c(nc12)CCCC3 (centres undefined),inactive,
COc1ccc(C2Nc3ccccc3C(=O)N2Cc2ccco2)cc1COc1ccc([N+](=O)[O-])cc1 (centres undefined),0.178 µM (active),
COc1ccc(-n2c(=O)c(C)nc3cnc(Oc4ccccc4)nc32)cc1,inactive,
CC(C)=CCC/C(C)=C/CO/N=C1/C[C@@H](O)[C@@H](O)[C@@H]2[C@@H]3C(=O)N(Cc4ccccc4)C(=O)[C@H]3CC[C@H]12,,-1.37% [at 11.4 µM] (inactive)
CCCCC1(C)Nc2ccccc2-c2nc3ccccc3n21 (centres undefined),12.6 µM (active),
COc1cccc([C@H](O)Cn2cc(-c3cccc(CON=C(C)C)c3)nn2)c1,,-2.7% [at 11.4 µM] (inactive)
O=C(O)CC[P+](c1ccccc1)(c1ccccc1)c1ccccc1,,8.46% [at 11.4 µM] (inactive)
Cc1cccc(N/C(N)=N/c2nc(C)cc(C)n2)c1,inactive,
O=c1c(-c2cccc(F)c2)nc2cncnc2n1C1CC1,inactive,
CCOC(=O)c1ccc(N/C(=N\S(=O)(=O)c2ccccc2C)c2ccccc2)cc1,3.98 µM (active),
C=CCn1c(=O)c2c(nc(Br)n2Cc2ccccc2Cl)n(C)c1=O,14.1 µM (active),
CC(Cc1ccccc1)N/C=C1\CC(=O)NC1=O (centres undefined),inactive,
O=C1C=C(Nc2ccc(Cl)cc2)CC(c2ccc(Cl)cc2)C1 (centres undefined),10 µM (active),
COc1ccc(-c2nc3cnc(N4CCNCC4)nc3n(C)c2=O)cc1,inactive,
O=C(Oc1ccccc1)N1CCC2(CC1)CN(c1ccccn1)C2,inactive,
COc1cc(N)c(Cl)cc1C(=O)OCCCN1CCCCC1,inactive,
CCN(CC)C(=O)Cn1cnc([N+](=O)[O-])n1,inactive,
N[C@@H](C(=O)O)c1ccc(C(=O)O)c(C(=O)O)c1,12.6 µM (active) and inactive,
C[C@@H](c1ccccc1)N1C(=O)[C@H]2[C@H]3[C@H](O)[C@H](O)C/C(=N/OC[C@@H](O)COCc4ccco4)[C@H]3CC[C@@H]2C1=O,,10.7% [at 11.4 µM] (inactive)
CC(C)[C@@H](OCc1ccccc1)[C@H](C)/C=N\O[C@@H](C)c1cn([C@H](CO)Cc2ccccc2)nn1,,-21.6% [at 11.4 µM] (inactive) and -25.5% [at 11.4 µM] (inactive)
CCOc1ccc(N2CC(C(=O)NCc3cccc(C)c3)CC2=O)cc1 (centres undefined),12.6 µM (active),

Structure (SMILES),AC50,"activity, negative = inhibition"
COc1ncnc(NS(=O)(=O)c2ccc(N)cc2)c1OC,,45.6% [at 25.6 µM] (inactive)
CCn1c(O)c(/C=N/N=C2CCCC2)c2ccc(C3=NNC(=O)CC3)cc21,inactive,
COc1ncc2nc(-c3ccc(Cl)cc3)c(=O)n(-c3ccccc3)c2n1,inactive,
O=C(c1cc(C(F)(F)F)cc(C(F)(F)F)c1)N1CCC2(CC1)CN(c1ccccc1)C2,inactive,
c1csc(CNCCCN2CCOCC2)c1,inactive,
CN(C)c1ncc2nc(-c3ccc(F)cc3)c(=O)n(C[C@H]3CCCO3)c2n1,inactive,
COc1cccc(NC(=O)COC(=O)c2c3c(nc4ccccc24)CCC(C)C3)c1 (centres undefined),11.2 µM (active),
O=[N+]([O-])c1ccc(N2CCCCC2)c(Cl)c1N1CCCCC1,2.24 µM (active),
CC(=O)N1N=C(c2cccc([N+](=O)[O-])c2)OC1c1ccc(Cl)cc1Cl (centres undefined),1.26 µM (active),
N=C(C[C@@H](O)COc1ccccc1-c1ccccc1)N1CCCCC1,inactive,
N=C(N)C(N=Nc1ccccc1)C(=N)N (centres undefined),,11.9% [at 11.4 µM] (inactive)
Cc1ccc(N(Cc2ccccc2)Cc2ccccc2)cc1,,-16.6% [at 11.4 µM] (inactive)
O=C(O)[C@H](Cc1ccc(O)c([N+](=O)[O-])c1)N1C(=O)c2ccccc2C1=O,,0.788% [at 11.4 µM] (inactive)
CC(C)Cn1cnc2c(Sc3c([N+](=O)[O-])ncn3C)nc(N)nc21,,29.4% [at 11.4 µM] (inactive)
CN(C)c1ncc2nc(-c3ccc(Cl)cc3)c(=O)n(C)c2n1,inactive,
CC(C)C(=O)Nc1ccc(Sc2ccc(F)cc2)cc1,14.1 µM (active),
CN[C@@H]1[C@H](O[C@@H]2O[C@H](CO)[C@@H](N)[C@H](O)[C@@H]2O)O[C@H]2C[C@@H](N)[C@@H](O[C@H]3[C@@H](O)[C@H](O)[C@H](N)C[C@@H]3N)O[C@H]2[C@H]1O,,-2.58% [at 25.6 µM] (inactive)
COc1ccccc1CN1CCCC2(CCN(C(=O)c3cccn3C)CC2)C1,inactive,
CCN(CC)CCOC(=O)C1(C2CCCCC2)CCCCC1,inactive,
CCn1c(CC(C)C)n[nH]c1=S,inactive,
CN1CCN(c2ncc3nc(-c4ccc(Cl)cc4)c(=O)n(C4CC4)c3n2)CC1,inactive,
O=C(CSc1nnc(-c2ccncc2)n1Cc1ccccc1)Nc1nccs1,10 µM (active),
CCC1(C)Nc2ccccc2C(=O)N1O (centres undefined),inactive,
CCCC[C@@H]1C[C@H]1C(NC(=O)c1ccco1)c1ccccc1 (some centres undefined),15.8 µM (active),

Structure (SMILES),AC50,"activity, negative = inhibition"
CC1(C)OC[C@@H]2O[C@H](n3cnc4c(N)nc(Cl)nc43)[C@@H](OS(C)(=O)=O)[C@@H]2O1,,2.13% [at 11.4 µM] (inactive)
CN(C)C(=C(C#N)C#N)N1CCN(c2ccc(Cl)c(Cl)c2)CC1,12.6 µM (active),
O=C(NC12CC3CC(CC(C3)C1)C2)C12CC3CC(C1)CC(n1cnc(Cl)n1)(C3)C2,12.6 µM (active),
O=Nc1c(O)n(Cc2cccc(Cl)c2)c2ccccc12,2.51 µM (active),
O=c1c(CCc2ccccc2)nc2cnc(Oc3cccc(Cl)c3)nc2n1C[C@H]1CCCO1,6.31 µM (active),
CC(C)=C[C@H]1[C@@H](COC(=O)c2ccccc2Cl)C1(C)C,,-5.63% [at 11.4 µM] (inactive)
CCc1nnc2sc(-c3ccc(NC(=O)c4ccco4)cc3)nn12,inactive,
N#Cc1cccc(NC(=O)N2CC[C@@]3(CCCN(C(=O)c4ccncc4)C3)C2)c1,inactive,
CCNc1ncc2ncc(=O)n(Cc3ccc(F)cc3)c2n1,20 µM (active),
CC(=O)N1CCC[C@@]2(CCN(Cc3ccccc3)C2)C1,inactive,
Nc1ccc(-c2sc(N)nc2-c2ccccc2)cc1,28.2 µM (active),
O=C(Cn1c(=O)n(Cc2ccco2)c(=O)c2c3c(sc21)CCCCC3)c1ccccc1,2.51 µM (active),
CN1CCN(c2ncc3nc(-c4cn(C)c5ccccc45)c(=O)n(-c4ccccc4)c3n2)CC1,inactive,
Cc1cc(C)cc(N(CC(=O)NCCSc2ccccn2)S(=O)(=O)c2ccccc2)c1,0.282 µM (active),
CCCC(=O)Nc1nc(C(=O)OCC)cs1,inactive,
c1ccc(CCN2CCN=C2Cc2ccccc2)cc1,,-8.28% [at 11.4 µM] (inactive)
O=C1CC(c2cccc(F)c2)SC(N(c2ccccc2)c2ccccc2)=N1 (centres undefined),10 µM (active),
O=C(c1ccncc1)N1CCC2(CC1)CN(Cc1cc(C(F)(F)F)cc(C(F)(F)F)c1)C2,inactive,
COc1ccc(-c2cc(C(F)(F)F)nc(N3CCCCC3)n2)cc1OC,10 µM (active),
O=C(CSc1nnnn1-c1ccccc1)NCc1cccs1,inactive,
CCn1c(=O)[nH]c2ccccc21,inactive,
COc1ccc(NC(=O)CN(C)S(=O)(=O)c2ccc(Cl)cc2)c([N+](=O)[O-])c1,inactive,
